Measured values reported in article PMC7862700, “An all-to-all approach to the identification of sequence-specific readers for epigenetic DNA modifications on cytosine”.

What was measured:
Assay in all cases: DAPPL (digital affinity profiling via proximity ligation, sequencing); 10 mM Tris-HCl pH 7.5, 50 mM NaCl, 1 mM DTT, 4% glycerol, room temperature, 30 min; GST-TFs on glutathione beads, 16-mer random dsDNA library, 0.1% formaldehyde crosslink after washing; high values mean tight binding
FEV = target: T1, FEV (Homo sapiens, UniProt Q99581 1-238); conditions: protein: recombinant; tags: N-terminal GST; dsDNA, one strand shown
T1 sequence: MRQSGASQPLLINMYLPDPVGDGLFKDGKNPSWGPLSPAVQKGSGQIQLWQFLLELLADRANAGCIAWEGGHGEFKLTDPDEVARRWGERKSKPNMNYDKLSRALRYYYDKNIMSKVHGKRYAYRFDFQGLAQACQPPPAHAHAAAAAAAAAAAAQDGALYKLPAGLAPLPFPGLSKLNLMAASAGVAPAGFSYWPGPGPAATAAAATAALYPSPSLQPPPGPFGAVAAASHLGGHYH
Outline: (§1)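 Beads coated with glutathione captured GST-fused human transcription factors that had been expressed in yeast, and the factors were then given DNA barcodes and pooled with a tag-only sample. The pools were incubated with 200 nmole of a random double-stranded 16-mer DNA library in Tris/NaCl/DTT/glycerol buffer for 30 min at room temperature, washed, crosslinked with 0.1% formaldehyde and proximity-ligated with BsaI/T4 ligase at 37 °C for 1 h. PCR amplification and Illumina NextSeq500 sequencing came last. Binding signal is each hexamer's read frequency for a factor divided by its frequency for the tag-only sample.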

ETV5 = ETV5 (Homo sapiens, UniProt P41161 1-510); conditions: protein: recombinant; tags: N-terminal GST; dsDNA, one strand shown
Sequence of ETV5 (P41161 whole entry): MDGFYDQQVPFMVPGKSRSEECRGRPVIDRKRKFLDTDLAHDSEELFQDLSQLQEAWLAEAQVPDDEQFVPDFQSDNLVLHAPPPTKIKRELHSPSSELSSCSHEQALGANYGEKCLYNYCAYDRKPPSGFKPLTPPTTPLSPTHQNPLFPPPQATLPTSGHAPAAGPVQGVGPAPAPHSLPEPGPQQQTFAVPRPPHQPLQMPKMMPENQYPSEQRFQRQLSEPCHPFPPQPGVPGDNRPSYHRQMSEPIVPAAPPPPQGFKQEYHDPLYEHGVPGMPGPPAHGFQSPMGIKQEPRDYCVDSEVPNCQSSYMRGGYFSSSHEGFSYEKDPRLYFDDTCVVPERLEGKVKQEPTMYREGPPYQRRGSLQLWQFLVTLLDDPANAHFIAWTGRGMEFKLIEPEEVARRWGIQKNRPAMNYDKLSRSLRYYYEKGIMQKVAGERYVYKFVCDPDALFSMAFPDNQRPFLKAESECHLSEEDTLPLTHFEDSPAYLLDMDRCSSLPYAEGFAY
Outline: as §1

HSF1 = HSF1 (Homo sapiens, UniProt Q00613 1-529); conditions: protein: recombinant; tags: N-terminal GST; chain copies: 3; dsDNA, one strand shown
Sequence of HSF1 (Q00613 whole entry): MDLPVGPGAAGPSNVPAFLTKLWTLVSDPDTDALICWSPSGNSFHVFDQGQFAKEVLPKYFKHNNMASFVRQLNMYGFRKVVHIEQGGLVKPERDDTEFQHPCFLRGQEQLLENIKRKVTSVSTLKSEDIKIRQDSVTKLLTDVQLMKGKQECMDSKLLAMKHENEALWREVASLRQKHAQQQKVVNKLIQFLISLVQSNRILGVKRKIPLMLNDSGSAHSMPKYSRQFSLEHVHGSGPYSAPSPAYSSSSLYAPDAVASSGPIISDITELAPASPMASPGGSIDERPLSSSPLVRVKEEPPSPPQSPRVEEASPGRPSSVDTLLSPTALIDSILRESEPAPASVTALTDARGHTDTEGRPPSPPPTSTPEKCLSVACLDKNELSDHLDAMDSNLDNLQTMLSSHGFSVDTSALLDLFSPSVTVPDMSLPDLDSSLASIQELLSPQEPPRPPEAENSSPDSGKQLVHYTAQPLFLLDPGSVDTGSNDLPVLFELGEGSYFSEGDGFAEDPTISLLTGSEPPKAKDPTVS
Outline: as §1

SPIC = target: T2, SPIC (Homo sapiens, UniProt Q8N5J4 1-248); conditions: protein: recombinant; tags: N-terminal GST; dsDNA, one strand shown
T2 sequence: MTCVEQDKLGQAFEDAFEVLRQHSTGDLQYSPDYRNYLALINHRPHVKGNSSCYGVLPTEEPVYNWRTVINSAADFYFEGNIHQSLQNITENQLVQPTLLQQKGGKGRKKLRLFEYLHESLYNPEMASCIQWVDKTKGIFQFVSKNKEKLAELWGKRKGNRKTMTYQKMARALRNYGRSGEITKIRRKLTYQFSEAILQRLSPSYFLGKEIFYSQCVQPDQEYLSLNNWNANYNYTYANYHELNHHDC
Outline: as §1

ELF4 = ELF4 (Homo sapiens, UniProt Q99607 1-663); conditions: protein: recombinant; tags: N-terminal GST; dsDNA, one strand shown
Sequence of ELF4 (Q99607 whole entry): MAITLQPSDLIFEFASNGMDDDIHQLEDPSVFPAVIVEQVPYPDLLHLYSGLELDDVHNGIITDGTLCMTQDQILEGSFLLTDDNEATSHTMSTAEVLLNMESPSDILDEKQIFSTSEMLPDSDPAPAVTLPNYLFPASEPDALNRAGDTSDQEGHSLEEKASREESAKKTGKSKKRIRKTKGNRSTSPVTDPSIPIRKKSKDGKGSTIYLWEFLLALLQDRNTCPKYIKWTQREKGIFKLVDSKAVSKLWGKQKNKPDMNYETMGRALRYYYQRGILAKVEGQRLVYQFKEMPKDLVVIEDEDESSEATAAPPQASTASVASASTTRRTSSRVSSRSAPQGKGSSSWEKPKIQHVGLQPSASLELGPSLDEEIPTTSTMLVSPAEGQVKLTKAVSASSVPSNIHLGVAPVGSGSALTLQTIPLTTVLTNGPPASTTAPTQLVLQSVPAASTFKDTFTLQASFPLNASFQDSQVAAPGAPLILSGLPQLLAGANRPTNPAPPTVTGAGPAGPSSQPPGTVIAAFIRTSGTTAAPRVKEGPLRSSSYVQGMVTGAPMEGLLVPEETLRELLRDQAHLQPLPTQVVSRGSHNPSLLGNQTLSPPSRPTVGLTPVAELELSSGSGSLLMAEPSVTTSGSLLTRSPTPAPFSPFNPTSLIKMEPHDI
Outline: as §1

ELK4 = target: T3, ELK4 (Homo sapiens, UniProt P28324-2 1-405); conditions: protein: recombinant; tags: N-terminal GST; dsDNA, one strand shown
T3 sequence: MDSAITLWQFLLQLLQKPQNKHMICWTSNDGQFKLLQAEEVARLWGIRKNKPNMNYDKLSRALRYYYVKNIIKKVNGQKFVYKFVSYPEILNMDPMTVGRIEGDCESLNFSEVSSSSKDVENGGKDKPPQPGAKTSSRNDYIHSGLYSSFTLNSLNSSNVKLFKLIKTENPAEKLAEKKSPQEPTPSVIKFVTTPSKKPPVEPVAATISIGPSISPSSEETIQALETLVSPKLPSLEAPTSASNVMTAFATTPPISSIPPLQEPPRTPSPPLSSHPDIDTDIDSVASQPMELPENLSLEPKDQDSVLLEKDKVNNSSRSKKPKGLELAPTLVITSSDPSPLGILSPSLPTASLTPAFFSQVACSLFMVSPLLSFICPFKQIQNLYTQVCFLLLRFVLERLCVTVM
Outline: as §1

ETV2 = target: T4, ETV2 (Homo sapiens, UniProt O00321 1-342); conditions: protein: recombinant; tags: N-terminal GST; dsDNA, one strand shown
T4 sequence: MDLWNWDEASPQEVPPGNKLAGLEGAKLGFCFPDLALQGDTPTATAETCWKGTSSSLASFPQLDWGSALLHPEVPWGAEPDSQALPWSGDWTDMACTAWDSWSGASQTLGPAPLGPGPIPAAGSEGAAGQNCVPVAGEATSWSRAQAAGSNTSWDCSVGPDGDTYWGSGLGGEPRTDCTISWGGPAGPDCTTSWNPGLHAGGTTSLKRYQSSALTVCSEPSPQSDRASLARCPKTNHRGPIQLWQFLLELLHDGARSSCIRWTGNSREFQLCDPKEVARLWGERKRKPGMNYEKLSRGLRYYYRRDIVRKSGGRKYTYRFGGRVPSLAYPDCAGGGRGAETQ
Outline: as §1

ELF3 = target: T5, ELF3 (Homo sapiens, UniProt P78545 1-371); conditions: protein: recombinant; tags: N-terminal GST; dsDNA, one strand shown
T5 sequence: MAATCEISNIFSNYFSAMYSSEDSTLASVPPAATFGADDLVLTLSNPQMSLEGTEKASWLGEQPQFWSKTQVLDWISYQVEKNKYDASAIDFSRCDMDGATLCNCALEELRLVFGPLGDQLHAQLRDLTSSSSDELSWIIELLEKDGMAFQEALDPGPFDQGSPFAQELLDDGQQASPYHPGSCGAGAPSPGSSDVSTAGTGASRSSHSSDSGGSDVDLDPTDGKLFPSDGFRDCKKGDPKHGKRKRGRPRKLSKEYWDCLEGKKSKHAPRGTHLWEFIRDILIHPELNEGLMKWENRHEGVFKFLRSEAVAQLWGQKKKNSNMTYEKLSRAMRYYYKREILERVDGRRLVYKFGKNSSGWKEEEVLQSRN
Outline: as §1

CRX = CRX (Homo sapiens, UniProt O43186 1-299); conditions: protein: recombinant; tags: N-terminal GST; dsDNA, one strand shown
Sequence of CRX (O43186 whole entry): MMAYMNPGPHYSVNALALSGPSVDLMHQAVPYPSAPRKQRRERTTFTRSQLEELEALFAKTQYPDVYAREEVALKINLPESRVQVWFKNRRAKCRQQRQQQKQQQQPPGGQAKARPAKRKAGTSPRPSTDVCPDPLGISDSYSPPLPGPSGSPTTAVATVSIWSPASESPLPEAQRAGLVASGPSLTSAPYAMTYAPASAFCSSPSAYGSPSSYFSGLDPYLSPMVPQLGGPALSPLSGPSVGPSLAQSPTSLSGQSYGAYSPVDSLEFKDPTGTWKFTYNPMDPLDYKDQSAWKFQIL
Outline: as §1

ETV1 = ETV1 (Homo sapiens, UniProt P50549 1-477); conditions: protein: recombinant; tags: N-terminal GST; dsDNA, one strand shown
Sequence of ETV1 (P50549 whole entry): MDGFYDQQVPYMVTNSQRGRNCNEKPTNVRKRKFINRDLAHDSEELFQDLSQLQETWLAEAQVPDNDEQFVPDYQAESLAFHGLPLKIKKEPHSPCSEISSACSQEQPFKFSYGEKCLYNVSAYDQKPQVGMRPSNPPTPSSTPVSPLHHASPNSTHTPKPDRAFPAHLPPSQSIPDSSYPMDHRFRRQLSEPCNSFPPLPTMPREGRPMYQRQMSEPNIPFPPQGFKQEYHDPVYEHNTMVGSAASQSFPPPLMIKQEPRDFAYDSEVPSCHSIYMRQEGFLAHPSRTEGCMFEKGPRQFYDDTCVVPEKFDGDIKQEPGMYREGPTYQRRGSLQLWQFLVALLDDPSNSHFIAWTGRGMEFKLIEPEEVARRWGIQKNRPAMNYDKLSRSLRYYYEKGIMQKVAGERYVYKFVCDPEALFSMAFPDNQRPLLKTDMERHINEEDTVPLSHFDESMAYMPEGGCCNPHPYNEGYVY
Outline: as §1

ERF = target: T6, ERF (Homo sapiens, UniProt P50548 1-548); conditions: protein: recombinant; tags: N-terminal GST; dsDNA, one strand shown
T6 sequence: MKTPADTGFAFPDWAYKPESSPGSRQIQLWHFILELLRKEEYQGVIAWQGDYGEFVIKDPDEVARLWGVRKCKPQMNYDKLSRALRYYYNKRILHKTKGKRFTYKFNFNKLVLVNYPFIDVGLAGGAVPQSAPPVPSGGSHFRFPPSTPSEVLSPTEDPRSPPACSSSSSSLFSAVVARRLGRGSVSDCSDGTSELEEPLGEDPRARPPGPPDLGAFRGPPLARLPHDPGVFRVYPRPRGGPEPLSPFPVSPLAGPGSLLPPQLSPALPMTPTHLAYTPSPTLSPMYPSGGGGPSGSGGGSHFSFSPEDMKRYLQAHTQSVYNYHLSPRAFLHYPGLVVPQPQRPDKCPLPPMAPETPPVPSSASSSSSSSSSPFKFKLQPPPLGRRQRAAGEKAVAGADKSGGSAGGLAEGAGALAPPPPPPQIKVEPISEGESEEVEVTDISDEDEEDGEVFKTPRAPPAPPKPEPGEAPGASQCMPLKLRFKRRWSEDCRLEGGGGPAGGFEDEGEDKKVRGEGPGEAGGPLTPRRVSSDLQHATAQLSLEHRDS
Outline: as §1

ETV3L = target: T7, ETV3L (Homo sapiens, UniProt Q6ZN32 1-361); conditions: protein: recombinant; tags: N-terminal GST; dsDNA, one strand shown
T7 sequence: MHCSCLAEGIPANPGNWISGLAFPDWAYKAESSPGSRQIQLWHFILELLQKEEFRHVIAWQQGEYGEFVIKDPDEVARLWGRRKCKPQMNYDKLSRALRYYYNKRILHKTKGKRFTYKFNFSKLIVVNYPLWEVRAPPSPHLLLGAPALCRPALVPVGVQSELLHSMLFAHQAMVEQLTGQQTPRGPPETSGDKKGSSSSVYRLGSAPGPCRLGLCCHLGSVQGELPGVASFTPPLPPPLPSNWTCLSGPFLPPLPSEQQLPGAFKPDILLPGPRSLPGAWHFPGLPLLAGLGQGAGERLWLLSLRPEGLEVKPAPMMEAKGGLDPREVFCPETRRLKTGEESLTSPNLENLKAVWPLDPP
Outline: as §1

ETS2 = target: T8, ETS2 (Homo sapiens, UniProt P15036 1-469); conditions: protein: recombinant; tags: N-terminal GST; dsDNA, one strand shown
T8 sequence: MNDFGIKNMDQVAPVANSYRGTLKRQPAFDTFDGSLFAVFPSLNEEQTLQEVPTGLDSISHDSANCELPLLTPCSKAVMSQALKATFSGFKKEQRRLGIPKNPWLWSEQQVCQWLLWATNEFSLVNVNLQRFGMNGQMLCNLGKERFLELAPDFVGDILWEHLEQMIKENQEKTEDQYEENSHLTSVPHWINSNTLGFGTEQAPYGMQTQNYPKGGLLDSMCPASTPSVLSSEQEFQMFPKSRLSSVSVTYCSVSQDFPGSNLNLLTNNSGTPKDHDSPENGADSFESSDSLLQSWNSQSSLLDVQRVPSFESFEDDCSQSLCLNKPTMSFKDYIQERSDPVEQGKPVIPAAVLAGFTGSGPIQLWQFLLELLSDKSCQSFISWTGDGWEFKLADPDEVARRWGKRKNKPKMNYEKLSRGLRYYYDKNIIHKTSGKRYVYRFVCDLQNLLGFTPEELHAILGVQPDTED
Outline: as §1

SPDEF = target: T9, SPDEF (Homo sapiens, UniProt O95238 1-335); conditions: protein: recombinant; tags: N-terminal GST; dsDNA, one strand shown
T9 sequence: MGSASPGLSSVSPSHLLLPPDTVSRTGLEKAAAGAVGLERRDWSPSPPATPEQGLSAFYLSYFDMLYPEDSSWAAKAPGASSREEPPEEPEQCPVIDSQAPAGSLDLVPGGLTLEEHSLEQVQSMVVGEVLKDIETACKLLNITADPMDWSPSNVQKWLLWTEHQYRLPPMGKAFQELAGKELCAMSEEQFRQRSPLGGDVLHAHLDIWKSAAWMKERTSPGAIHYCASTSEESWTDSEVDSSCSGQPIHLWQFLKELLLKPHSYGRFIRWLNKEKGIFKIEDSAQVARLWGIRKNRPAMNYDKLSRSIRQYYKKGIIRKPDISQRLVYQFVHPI
Outline: as §1

ETV7 = target: T10, ETV7 (Homo sapiens, UniProt Q9Y603 1-341); conditions: protein: recombinant; tags: N-terminal GST; dsDNA, one strand shown
T10 sequence: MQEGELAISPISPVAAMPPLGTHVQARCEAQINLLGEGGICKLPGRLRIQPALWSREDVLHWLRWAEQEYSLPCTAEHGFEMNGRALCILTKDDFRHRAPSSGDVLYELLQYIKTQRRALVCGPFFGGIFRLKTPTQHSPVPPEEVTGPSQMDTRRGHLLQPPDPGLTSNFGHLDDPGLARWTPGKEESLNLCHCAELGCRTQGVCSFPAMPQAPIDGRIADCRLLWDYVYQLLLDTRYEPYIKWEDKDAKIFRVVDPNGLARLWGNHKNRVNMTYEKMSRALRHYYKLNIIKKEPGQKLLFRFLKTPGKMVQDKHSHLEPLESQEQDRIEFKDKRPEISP
Outline: as §1

ELF5 = target: T11, ELF5 (Homo sapiens, UniProt Q9UKW6-2 1-255); conditions: protein: recombinant; tags: N-terminal GST; dsDNA, one strand shown
T11 sequence: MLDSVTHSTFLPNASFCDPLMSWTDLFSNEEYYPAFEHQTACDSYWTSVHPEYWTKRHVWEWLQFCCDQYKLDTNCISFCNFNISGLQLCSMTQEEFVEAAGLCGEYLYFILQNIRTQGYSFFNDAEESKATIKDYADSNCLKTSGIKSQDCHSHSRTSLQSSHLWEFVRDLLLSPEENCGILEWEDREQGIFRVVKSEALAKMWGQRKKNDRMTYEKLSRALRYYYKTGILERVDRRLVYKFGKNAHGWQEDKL
Outline: as §1

ETV3 = target: T12, ETV3 (Homo sapiens, UniProt P41162-2 1-143); conditions: protein: recombinant; tags: N-terminal GST; dsDNA, one strand shown
T12 sequence: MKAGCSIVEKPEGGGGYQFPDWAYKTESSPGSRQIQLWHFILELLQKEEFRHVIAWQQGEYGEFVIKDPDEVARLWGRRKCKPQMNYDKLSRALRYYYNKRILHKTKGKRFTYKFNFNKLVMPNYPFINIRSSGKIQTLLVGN
Outline: as §1

ETV6 = ETV6 (Homo sapiens, UniProt P41212 1-452); conditions: protein: recombinant; tags: N-terminal GST; dsDNA, one strand shown
Sequence of ETV6 (P41212 whole entry): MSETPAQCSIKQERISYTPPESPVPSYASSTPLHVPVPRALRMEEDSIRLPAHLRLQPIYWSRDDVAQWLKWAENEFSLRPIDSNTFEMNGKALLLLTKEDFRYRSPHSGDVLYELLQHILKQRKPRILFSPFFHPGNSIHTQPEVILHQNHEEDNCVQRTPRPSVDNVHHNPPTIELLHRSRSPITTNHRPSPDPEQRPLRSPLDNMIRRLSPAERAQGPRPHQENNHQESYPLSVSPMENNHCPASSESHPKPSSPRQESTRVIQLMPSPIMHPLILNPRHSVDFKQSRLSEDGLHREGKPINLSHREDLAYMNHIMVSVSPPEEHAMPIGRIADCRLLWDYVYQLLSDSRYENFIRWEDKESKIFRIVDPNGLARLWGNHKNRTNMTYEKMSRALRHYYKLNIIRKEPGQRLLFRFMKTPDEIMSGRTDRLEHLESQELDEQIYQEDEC
Outline: as §1

In the case of ATGATT, the binding signal (FEV) is reported as 1.15 fold enrichment (6-mer frequency, TF over GST control), the binding signal (ETV5) is reported as 1.18 fold enrichment (6-mer frequency, TF over GST control) and the binding signal (HSF1) is reported as 1.33 fold enrichment (6-mer frequency, TF over GST control). For the same sequence, the binding signal (SPIC) was 1.17 fold enrichment (6-mer frequency, TF over GST control), the binding signal (ELF4) was 1.12 fold enrichment (6-mer frequency, TF over GST control) and the binding signal (ELK4) was 1.21 fold enrichment (6-mer frequency, TF over GST control). The binding signal (ETV2) was 1.26 fold enrichment (6-mer frequency, TF over GST control), the binding signal (ELF3) was 1.12 fold enrichment (6-mer frequency, TF over GST control) and the binding signal (CRX) was 1.58 fold enrichment (6-mer frequency, TF over GST control). The binding signal (ETV1) was 1.19 fold enrichment (6-mer frequency, TF over GST control), the binding signal (ERF) was 1.18 fold enrichment (6-mer frequency, TF over GST control) and the binding signal (ETV3L) was 1.24 fold enrichment (6-mer frequency, TF over GST control). The binding signal (ETS2) was 1.18 fold enrichment (6-mer frequency, TF over GST control), the binding signal (SPDEF) was 1.15 fold enrichment (6-mer frequency, TF over GST control) and the binding signal (ETV7) was 1.17 fold enrichment (6-mer frequency, TF over GST control). The binding signal (ELF5) was 1.14 fold enrichment (6-mer frequency, TF over GST control), the binding signal (ETV3) was 1.3 fold enrichment (6-mer frequency, TF over GST control) and the binding signal (ETV6) was 1.19 fold enrichment (6-mer frequency, TF over GST control).
